The values below come from PubChem BioAssay.

SMILES strings stand for the structures. Calls of active or inactive are those of the source. Unless noted, no rule for the calls is given here.

Assay [1] has as its system Wnt5a (protein binding on small-molecule microarray). The assay is described as follows: Wnt5a binders on small-molecule microarray, primary screen, biophysical, 635/667 nm fluorescence (AID 1142).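 Also: fluorescence read at 667 nm with signal to noise per printed feature.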 The following applies: 635 nm fluorescence, higher = more signal.
The nature of assay [2]: cell viability in Huh7 cells, primary screen, cytotoxicity control for HCV replication inhibitor project, CellTiter-Glo luminescence, basal, 48 h (AID 1143).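 Also: Huh7 hepatoma cells carrying a hepatitis C replication reporter with no stimulus; test concentration not given here.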 The following applies: Huh7 HCV replicon, higher = more signal, called active from +8 up or from −8 down. On the technique in general: In ATP-based viability assays light output follows the ATP content of the culture.
A short description of assay [3]: P. aeruginosa biofilm formation inhibitors, primary screen, PAO1 strain, BacTiter-Glo luminescence, LB-PBS (AID 1144). The following applies: 12 h, higher = more signal.
The nature of assay [4]: CREB reporter modulators without forskolin, primary screen, cell-based, PC12, CRE-LacZ reporter, unstimulated (AID 1145). The following applies: no forskolin, luminescence, 4.5 h, higher = more signal, called active from +8 up or from −8 down.
The nature of assay [5]: CREB reporter modulators under forskolin, primary screen, cell-based, PC12, CRE-LacZ reporter, forskolin-stimulated (AID 1146).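 Also: PC12 cells with 6xCRE LacZ reporter stimulated by forskolin 10 µM; beta-galactosidase reporter signal reflecting CREB driven transcription.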 The following applies: luminescence, 4.5 h, higher = more signal, called active from +8 up or from −8 down.
The target of assay [6] is Streptavidin (Streptomyces avidinii) (UniProt P22629). Description: streptavidin binders on small-molecule microarray, primary screen, artefact control for SMM compound annotation, biophysical, 635/667 nm fluorescence (AID 1147).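 Also: signal reflects streptavidin binding to arrayed compounds as a control protein.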 The following applies: streptavidin binding, higher = more signal.
Assay [7] is described as follows: small-molecule binders of probe aInhba, primary screen, biochemical, small-molecule microarray, 635/667 nm fluorescence (AID 1148).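 Also: score merges 667nm spot fluorescence with signal-to-noise for antibody binding to printed compounds.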 The following applies: higher = more signal.
Assay [8] deals with Torsin-1A (Homo sapiens) (UniProt O14656). Description: torsin A binders from cell lysate, primary screen, small-molecule microarray, wild-type, 635/667 nm (AID 1149). The following applies: COS7 hTOR1A-WT lysate, 635 nm fluorescence, higher = more signal.
Assay [9] has the same target. The assay is described as follows: small-molecule binders of mutant TOR1A in lysate, primary screen, cell lysate, small-molecule microarray, COS7 lysate, 635/667 nm fluorescence (AID 1150).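 Also: score pools 667 nm emission and signal to noise measuring lysate protein binding.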 The following applies: COS7 hTOR1A mutant lysate, 635 nm fluorescence, higher = more signal.
In assay [10] the test system is Sonic hedgehog protein (Shh). The assay is described as follows: small-molecule binders of Shh protein, primary screen, biochemical, small-molecule microarray, 635/667 nm fluorescence (AID 1151).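 Also: Shh protein binding to compounds spotted on small-molecule microarray slides; score combines spot fluorescence intensity with signal-to-noise across triplicate slides.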 The following applies: small-molecule microarray binding, 635 nm fluorescence; higher = more signal.
Assay [11] can be described thus: E. coli DRC41 culture turbidity changes, primary screen, E. coli filamentation inducer project, strain DRC41, OD650, 48 h (AID 1152).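 Also: E. coli MC1000 strain DRC41 lacking acrAB efflux pump and sulA.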 The following applies: E. coli DRC41 (acrAB sulA), higher = more signal, called active from +8 up or from −8 down.
The nature of assay [12]: small-molecule binders of probe aLefty1, primary screen, biochemical, small-molecule microarray, 635/667 nm fluorescence (AID 1153).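 Also: score merges spot fluorescence with signal-to-noise ratio from the scanned slide images.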 The following applies: higher = more signal.
Assay [13] can be described thus: PSAC antagonists in infected red cells, primary screen, cell-based, P. falciparum Indochina, OD700, 1 h (AID 1154). The following applies: P. falciparum Indochina infected RBC osmotic lysis, higher = more signal, called active from +8 up or from −8 down.
Assay [14] in a line: PSAC antagonists in infected red cells, primary screen, cell-based, P. falciparum Indochina, OD700, 2 h (AID 1155).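 Also: lysis reports solute entry through the parasite surface anion channel PSAC; channel blockers reduce lysis of infected cells.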 The following applies: P. falciparum Indochina infected erythrocytes, osmotic lysis OD700; higher = more signal, called active from +8 up or from −8 down.
A short description of assay [15]: osmotic lysis modulators in infected erythrocytes, primary screen, PSAC antagonist project, cell-based, P. falciparum Indochina, OD700, 3 h (AID 1156). The following applies: higher = more signal, called active from +8 up or from −8 down.
The nature of assay [16]: PSAC antagonists in infected red cells, primary screen, cell-based, P. falciparum Indochina, OD700, 18 h (AID 1157). The following applies: P. falciparum Indochina infected erythrocytes, osmotic lysis OD700, 18 h; higher = more signal, called active from +8 up or from −8 down.
The nature of assay [17]: modulators of S6 phosphorylation in cells, primary screen, cell-based, A549, cytoblot, luminescence, serum-stimulated (AID 1158).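 Also: serum-stimulated A549 lung adenocarcinoma cells; signal is phosphorylated S6 detected by cytoblot immunostaining with HRP secondary.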 The following applies: A549 phospho-S6 cytoblot, 5 h, higher = more signal.
Assay [18] addresses NADPH oxidase 2 (Homo sapiens) (UniProt P04839). Description: NOX2-dependent H2O2 signal modulators, primary screen, NOX inhibitor project, cell-based, HEK293-NOX2, PMA-stimulated, Amplex Red fluorescence (AID 1159). Also: test concentration not given here. The following applies: 45 min, higher = more signal, called active from +8 up or from −8 down.
Assay [19] addresses NADPH oxidase 4 (Homo sapiens) (UniProt Q9NPH5). The assay is described as follows: NOX4-dependent H2O2 signal modulators, primary screen, NOX inhibitor project, cell-based, HEK293-NOX4, tetracycline-induced, Amplex Red fluorescence (AID 1160). The following applies: 45 min, higher = more signal, called active from +8 up or from −8 down.
In assay [20] the target is NADPH oxidase 5 (Homo sapiens) (UniProt Q96PH1). The assay is described as follows: NOX5-dependent H2O2 signal modulators, primary screen, NOX inhibitor project, cell-based, HEK293-NOX5, Amplex Red fluorescence (AID 1161). The following applies: HEK293-NOX5, ionomycin, 45 min, higher = more signal.
NADPH oxidase 5 (Homo sapiens), sequence (Q96PH1 whole entry, looked up): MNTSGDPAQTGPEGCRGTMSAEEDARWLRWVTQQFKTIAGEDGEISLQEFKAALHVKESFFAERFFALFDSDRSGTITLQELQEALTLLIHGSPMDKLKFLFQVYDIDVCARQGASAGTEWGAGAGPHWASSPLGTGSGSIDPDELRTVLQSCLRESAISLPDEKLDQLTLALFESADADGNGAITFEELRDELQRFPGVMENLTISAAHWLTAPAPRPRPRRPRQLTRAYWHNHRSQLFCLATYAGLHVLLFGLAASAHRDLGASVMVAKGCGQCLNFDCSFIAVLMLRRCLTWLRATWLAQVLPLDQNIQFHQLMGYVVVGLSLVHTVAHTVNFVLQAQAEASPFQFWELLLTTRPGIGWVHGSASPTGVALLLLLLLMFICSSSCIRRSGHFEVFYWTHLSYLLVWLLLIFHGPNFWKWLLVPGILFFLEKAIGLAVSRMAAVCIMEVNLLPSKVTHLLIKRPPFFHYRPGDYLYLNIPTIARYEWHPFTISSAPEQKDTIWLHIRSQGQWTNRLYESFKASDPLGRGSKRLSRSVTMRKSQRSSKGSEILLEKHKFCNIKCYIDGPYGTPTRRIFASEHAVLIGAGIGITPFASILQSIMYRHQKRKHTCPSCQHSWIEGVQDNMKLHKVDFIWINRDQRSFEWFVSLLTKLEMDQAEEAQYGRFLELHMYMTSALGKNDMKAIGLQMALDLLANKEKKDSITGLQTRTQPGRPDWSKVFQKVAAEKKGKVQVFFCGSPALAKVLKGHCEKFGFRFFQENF

NADPH oxidase 4 (Homo sapiens), sequence (Q9NPH5 whole entry, looked up): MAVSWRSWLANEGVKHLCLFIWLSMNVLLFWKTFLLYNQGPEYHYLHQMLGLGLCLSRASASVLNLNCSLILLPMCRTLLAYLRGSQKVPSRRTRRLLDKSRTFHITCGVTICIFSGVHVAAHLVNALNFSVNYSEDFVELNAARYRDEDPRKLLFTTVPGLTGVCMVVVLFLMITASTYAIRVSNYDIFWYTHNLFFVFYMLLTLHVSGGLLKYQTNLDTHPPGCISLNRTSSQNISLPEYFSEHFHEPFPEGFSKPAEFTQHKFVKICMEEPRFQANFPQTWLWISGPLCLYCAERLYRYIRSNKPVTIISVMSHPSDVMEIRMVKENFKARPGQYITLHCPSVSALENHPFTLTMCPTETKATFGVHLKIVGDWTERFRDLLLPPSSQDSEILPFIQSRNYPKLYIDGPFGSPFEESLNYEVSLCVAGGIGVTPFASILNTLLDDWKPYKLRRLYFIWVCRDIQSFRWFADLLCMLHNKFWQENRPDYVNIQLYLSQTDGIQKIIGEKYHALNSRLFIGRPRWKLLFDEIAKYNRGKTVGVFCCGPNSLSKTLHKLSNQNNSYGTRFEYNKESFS
Streptavidin (Streptomyces avidinii), sequence (P22629 whole entry, looked up): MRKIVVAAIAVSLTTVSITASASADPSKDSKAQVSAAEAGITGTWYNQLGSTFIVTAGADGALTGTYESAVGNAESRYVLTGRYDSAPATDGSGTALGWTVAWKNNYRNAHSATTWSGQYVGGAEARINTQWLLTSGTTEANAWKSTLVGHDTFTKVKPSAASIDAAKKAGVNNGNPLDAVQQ
Torsin-1A (Homo sapiens), sequence (O14656 whole entry, looked up): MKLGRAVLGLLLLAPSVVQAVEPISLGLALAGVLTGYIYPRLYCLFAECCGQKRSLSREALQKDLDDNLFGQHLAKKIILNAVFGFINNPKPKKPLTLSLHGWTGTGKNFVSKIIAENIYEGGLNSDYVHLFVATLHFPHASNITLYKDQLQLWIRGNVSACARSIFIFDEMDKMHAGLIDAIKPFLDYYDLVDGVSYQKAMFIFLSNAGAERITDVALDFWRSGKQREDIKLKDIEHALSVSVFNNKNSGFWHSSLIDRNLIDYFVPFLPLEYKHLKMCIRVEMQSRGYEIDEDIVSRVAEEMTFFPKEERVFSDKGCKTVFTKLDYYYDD
NADPH oxidase 2 (Homo sapiens), sequence (P04839 whole entry, looked up): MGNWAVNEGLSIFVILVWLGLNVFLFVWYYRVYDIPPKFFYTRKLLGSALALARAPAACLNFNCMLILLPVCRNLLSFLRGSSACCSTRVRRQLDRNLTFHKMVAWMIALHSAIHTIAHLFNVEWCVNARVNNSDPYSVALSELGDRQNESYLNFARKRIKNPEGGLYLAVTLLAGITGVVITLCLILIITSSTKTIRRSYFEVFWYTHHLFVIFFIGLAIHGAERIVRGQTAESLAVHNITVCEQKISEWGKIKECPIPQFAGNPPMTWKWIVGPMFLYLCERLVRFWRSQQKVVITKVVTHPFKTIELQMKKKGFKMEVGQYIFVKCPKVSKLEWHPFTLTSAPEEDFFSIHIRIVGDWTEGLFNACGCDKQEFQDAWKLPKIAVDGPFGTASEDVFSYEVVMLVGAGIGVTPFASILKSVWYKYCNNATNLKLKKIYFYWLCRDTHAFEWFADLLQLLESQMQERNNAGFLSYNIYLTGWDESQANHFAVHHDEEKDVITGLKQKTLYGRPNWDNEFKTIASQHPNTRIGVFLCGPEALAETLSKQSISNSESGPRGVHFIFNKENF

In the case of `C=C(COC)C(=O)CC[C@H](OC(C)=O)c1ccc(OCCO)cc1`, the composite z-score is 0.632 in assay [1]; -0.0693 in [6]; -0.0675 in assay [7]; 1.2 with Torsin-1A (Homo sapiens) [8]; 0.647 with Torsin-1A (Homo sapiens) [9]; 1.85 in assay [10]. The molecule further registered a composite z-score in assay [12] of -0.0984. The z-score is -3.53 (inactive) in assay [2]; -0.856 (inactive) in assay [3]; 2.77 (inactive) in [4]; 1.69 (inactive) in assay [5]; 1.5 (inactive) in assay [11]; 4.92 (inactive) in assay [13]. Also, the z-score was -1.68 (inactive) in [14]; 1.91 (inactive) in [15]; -1.85 (inactive) in assay [16]; 0.534 in assay [17]; -2.84 (inactive) in assay [18]; -1.63 (inactive) in assay [19]. Also, the z-score in assay [20] was -2.22.
As to `C=C(C(=O)CC[C@@H](OC(=O)c1ccccc1-c1ccccc1C(=O)O)c1ccccc1OCCO)C(C)C`, the composite z-score was 0.618 in assay [1]; -0.344 in assay [6]; -0.0529 in assay [7]; 0.908 in the assay with Torsin-1A (Homo sapiens) [8]; 0.663 with Torsin-1A (Homo sapiens) [9]; 2.3 in assay [10]. This molecule displayed a composite z-score in assay [12] of 0.15. Further, the z-score in [2] is 0.182 (inactive); in assay [3], -0.695 (inactive); in assay [4], 3.64 (inactive); in assay [5] it was 3.34 (inactive); in assay [11], 0.0884 (inactive); in assay [13], 4.57 (inactive). The z-score was 0.769 (inactive) in assay [14]; 1.56 (inactive) in [15]; 0.232 (inactive) in assay [16]; 0.689 in assay [17]; -0.518 (inactive) in assay [18]; -0.798 (inactive) in [19]. The molecule further displayed a z-score in assay [20] of -1.48.
For the molecule `COCCOC(=O)N1C(=O)[C@@]2(c3cc(C#CCCO)ccc31)[C@H](c1ccccc1OCCO)N1[C@H](c3ccccc3)[C@H](c3ccccc3)OC(=O)[C@H]1[C@@H]2C(=O)N1CCCCCCC1`, the composite z-score in assay [1] came out at 0.405; in assay [6], 1.31; in assay [7], 1.45; in the assay with Torsin-1A (Homo sapiens) [8] it was 1.22; with Torsin-1A (Homo sapiens) [9] it was 0.34; in [10] it was 1.97. The composite z-score in [12] was 2.58. For the same molecule, the z-score was -3.64 (inactive) in assay [2]; -1.29 (inactive) in assay [3]; -1.15 (inactive) in assay [4]; 0.481 (inactive) in assay [5]; 1.59 (inactive) in [11]; 2.44 (inactive) in assay [13]. For the same molecule, the z-score in assay [14] is 0.0348 (inactive); in assay [15], 0.431 (inactive); in assay [16], 0.951 (inactive); in assay [17], 0.626; in assay [18] it was 0.6 (inactive); in assay [19], 1.29 (inactive). In [20], the z-score amounted to 1.35.
`O=C1C2C=CC(C(O)c3ccc4c(c3)OCO4)N(Nc3ccccc3)C2C(=O)N1c1ccccc1` (stereo not given): the composite z-score in assay [1] was 0.096; in [6] it was 1.52; in assay [7], 0.143; in the assay with Torsin-1A (Homo sapiens) [8] it was -0.277; with Torsin-1A (Homo sapiens) [9], 0.426; in assay [10], 0.0743. Besides, the composite z-score in assay [12] was 0.065. The z-score is -0.924 (inactive) in assay [2]; -0.648 (inactive) in [3]; 0.44 (inactive) in assay [4]; 0.993 (inactive) in assay [5]; -1.27 (inactive) in assay [11]; 0.805 (inactive) in assay [13]. The z-score in assay [14] is 0.384 (inactive); in [15], 1.15 (inactive); in assay [16] it was 1.39 (inactive); in assay [17], -0.777; in assay [18] it was -0.279 (inactive); in assay [19], 0.756 (inactive). The z-score in assay [20] was -1.12.
Consider `CCCCC(=C=CC[C@H](O)c1ccc(OCCO)cc1)C[C@H](O)c1cc(Cl)cc(Cl)c1O`, for which the composite z-score in [1] is -0.223; in assay [6], 0.315; in assay [7], -0.15; in the assay with Torsin-1A (Homo sapiens) [8] it was 0.296; in the assay with Torsin-1A (Homo sapiens) [9] it was 0.51; in assay [10], 0.646. In [12], this molecule came in with a composite z-score of 0.13. Besides, the z-score was -0.849 (inactive) in [2]; -0.145 (inactive) in assay [3]; 7.85 (inactive) in [4]; -0.218 (inactive) in assay [5]; -0.118 (inactive) in assay [11]; 21.2 (active) in assay [13]. Besides, the z-score in assay [14] is 5.19 (inactive); in assay [15], 1.56 (inactive); in assay [16], 1.73 (inactive); in assay [17], -0.476; in assay [18], 0.51 (inactive); in assay [19] it was -0.667 (inactive). The z-score in [20] was -1.49.
